# Assay results as given in the OligoGym collection.
# Target: C9orf37
# Experiment: pooled miR-30 sensor sort-seq; sequence = guide strand
# Details: shRNA
# Note: reference of the scale not given here.
row,Sequence,sensor-assay potency score (higher = more potent)
1,ATGGTGGTGAAGAAGGCTCTGG,-0.917
2,TTCTCCTTTAGGGCGAAGGGGT,-1.42
3,TTTGTCAGTTACCTTATCTATA,-0.888
4,TCCAGTTCTCCTTTAGGGCGAA,-0.959
5,TCAAATTCCAGTTCTCCTTTAG,-1.07
6,TTATCTATAAAATGCACAGGAC,-1.03
7,TCTGTGGAACAGCATTTCTCAA,-1.65
8,TTCTGTGGAACAGCATTTCTCA,-0.352
9,TTACCTTATCTATAAAATGCAC,-0.752
10,AAATGCACAGGACCAGGCCGGG,-1.34
11,TACCTTATCTATAAAATGCACA,-0.634
12,TATCTATAAAATGCACAGGACC,-1.69

# Target: C9orf72
# Experiment: as above
# Details: shRNA
row,Sequence,sensor-assay potency score (higher = more potent)
1,TACAGTAATTCTACACACCAAA,-0.818
2,TTGACATCCACATCTATGTGTG,-0.37
3,TAAAATAAACAAAACACCCTAA,0.0855
4,TATATTGTAAACATAGGTCTGT,0.698
5,TATGCATCCATATTCTTCCTTT,-0.33
6,TTACAGGAATCACTTCTCCAGT,-1.29
7,TATTTCTTCAGGAACACTGTGT,0.74
8,TAATCTATCAACACACACTCTA,0.268
9,TAAATCAAGGTCTATCTTCAGG,-0.851
10,TTTCACTAGAGTGTCTCTGTGT,0.565
11,TTAATCTATCAACACACACTCT,-0.521
12,TACATCTATAGCACCACTCTCT,-0.415

# Target: C9orf93
# Experiment: as above
# Details: shRNA
row,Sequence,sensor-assay potency score (higher = more potent)
1,TTGGTTGTTATTTCTAACTTTT,-0.955
2,TTTAGTGTGAGAGTCTATCTTC,0.39
3,TTGCACAGCAGTATCTTGCTCC,0.17
4,TTAATTGTACTGTTAACTCTTC,-0.0565
5,TTCCTTTCTAGCAACAGCTAGG,-0.694
6,TTGAATGGTCTCGTGATCCTAT,0.611
7,TTAACTCTTTATTAACATCAGC,-1.03
8,TTGTCTTTGCTTGAAGTTCTGA,0.0324
9,TTTGCTTCTGCAACGATGCTGT,0.756
10,TAAACAACGCAACTGCTCCTTT,0.206
11,TTTGGTAAAGGTGTCTTCCTGA,0.821

# Target: CA4
# Experiment: as above
# Details: shRNA
row,Sequence,sensor-assay potency score (higher = more potent)
1,TGTCGTAGTACAGCTTCTGAGA,-0.691
2,TTATTTTGGACAGTCCACGTTT,-0.237
3,TTTTTGTCCACCTTTGCCTTGG,-0.0193
4,TTTTTTGTCCACCTTTGCCTTG,-1.1
5,TTCTCTGTGAAGCTGAATGGGC,-0.889
